Measurements reported in PubChem BioAssay (Tox21).
Inconclusive results are not listed. A call without a number means that no potency is given here. A number with no mark means an inactive call. Activity calls are given as the source filed them. Calls come from the whole dose curve; as a rule, active = well fitted cell-killing curve with a large enough effect in the repeat runs; inconclusive = weak or mixed curves, or effect the other way; inactive = flat fitted curve, though single readings scatter.

What was measured:
[1] = cAMP Responsive Elements (CRE) small molecule antagonists, cell-based qHTS assay: qHTS cell viability counter screen (AID 2060913); note: nearly all actives have a fitted effect of over 40% in size
Summary of the method: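 CRE-bla HEK293T cells (2,000/well, 18 h) given compound plus NKH477 0.25 uM final for 3 h at 37C; viability counter-screen by CellTiter-Glo luminescence in same wells after 30 min.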

[2] = cAMP Responsive Elements (CRE) small molecule agonists, cell-based qHTS assay: qHTS cell viability counter screen (AID 2060914);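 note: viability read after 3 h of compound exposure; nearly all actives have a fitted effect of over 50% in size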
Summary of the method: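 Cells are seeded and incubated 18 h, treated with compounds in DMSO for 3 h, read for the bla reporter, then given CellTiter-Glo; luminescence is measured after 30 min at room temperature.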

Row | SMILES | Potency [1] | Potency [2] | viability change, negative = cytotoxic [1] | activity change, negative = cytotoxicity [2]
1 | COC1=CC(=O)O[C@@H](/C=C/c2ccc3c(c2)OCO3)C1 | inactive | inactive | – | –
2 | CC(C)C(Br)C(=O)NC(N)=O (configuration not stated) | inactive | inactive | – | –
3 | Cc1cccc(C)c1N | inactive | inactive | – | –
4 | CCOP(=S)(OCC)SCS(=O)(=O)CC | inactive | inactive | – | –
5 | N#CN | inactive | inactive | – | –
6 | CCOP(=S)(OCC)Oc1ccc(Cl)cc1Cl | inactive | inactive | – | –
7 | OC[C@@H](O)[C@H]1O[C@@H]2O[C@H](C(Cl)(Cl)Cl)O[C@@H]2[C@H]1O | inactive | inactive | – | –
8 | CC(C)(Cl)Cl | inactive | inactive | – | –
9 | CC(=O)C(C)(C)C | inactive | inactive | – | –
10 | Clc1ccc(C(Cl)(Cl)Cl)cc1Cl | inactive | inactive | – | –
11 | CCNc1nc(Cl)nc(NC(C)C)n1 | inactive | inactive | – | –
12 | Nc1ccc2c(c1)Cc1ccccc1-2 | inactive | inactive | – | –
13 | O=P(O)(O)CCCl | inactive | inactive | – | –
14 | CCOP(=O)(OCC)OCC | inactive | inactive | – | –
15 | CCC[N+]1(C)CCCCC1 | inactive | inactive | – | –
16 | Cn1c(-c2ccccc2)cc(-c2ccccc2)[n+]1C | inactive | inactive | – | –
17 | Oc1c(Cl)cccc1Cl | inactive | inactive | – | –
18 | CN(C)[C@@H]1C(=O)C(C(N)=O)=C(O)[C@@]2(O)C(=O)C3=C(O)c4c(O)cccc4[C@@](C)(O)[C@H]3[C@H](O)[C@@H]12 | inactive | inactive | – | –
19 | CCOC(=O)C1OC1(C)c1ccccc1 (configuration not stated) | inactive | inactive | – | –
20 | CCOP(=S)(OCC)Oc1nc(Cl)n(C(C)C)n1 | inactive | inactive | – | –
21 | COc1c(C(C)(C)C)cc([N+](=O)[O-])c(C)c1[N+](=O)[O-] | inactive | inactive | – | –

Row | SMILES | Potency [1] | Potency [2] | viability change, negative = cytotoxic [1] | activity change, negative = cytotoxicity [2]
22 | O=C(O)CCCc1ccc(N(CCCl)CCCl)cc1 | inactive | inactive | – | –
23 | Cc1ccc(N)c(N)c1 | inactive | inactive | – | –
24 | COc1ccc2c3c1O[C@H]1[C@@H](O)C=C[C@H]4[C@@H](C2)N(C)CC[C@@]341 | inactive | inactive | – | –
25 | CCCCN(CCCC)C(=S)[S-].CCCCN(CCCC)C(=S)[S-].[Zn+2] | inactive | inactive | – | –
26 | CC(Br)C(=O)O (configuration not stated) | inactive | inactive | – | –
27 | NC(=O)CI | inactive | inactive | – | –
28 | CN1C(=O)C(O)N=C(c2ccccc2)c2cc(Cl)ccc21 (configuration not stated) | inactive | inactive | – | –
29 | CC(O)C#N (configuration not stated) | inactive | inactive | – | –
30 | CCC(C)c1cc(C(C)(C)C)cc(-n2nc3ccccc3n2)c1O (configuration not stated) | inactive | inactive | – | –
31 | N#Cc1ccc(N(CC(N)=O)CC(F)(F)F)cc1C(F)(F)F | inactive | inactive | – | –
32 | C=C(C)CCl | inactive | inactive | – | –
33 | C#CCN1C(=O)COc2cc(F)c(N3C(=O)C4=C(CCCC4)C3=O)cc21 | inactive | inactive | – | –
34 | O=C(CBr)c1ccccc1 | inactive | inactive | – | –
35 | O=NN1CCNCC1 | inactive | inactive | – | –
36 | CC(C#N)CCC#N (configuration not stated) | inactive | inactive | – | –
37 | CCOC(=O)c1ccccc1N | inactive | inactive | – | –
38 | CCCCN(CCCC)C(=S)S | inactive | inactive | – | –
39 | COc1ccc(-c2ccccc2)cc1NNC(=O)OC(C)C | inactive | inactive | – | –
40 | CCCCCCC(=O)CCCCCC/C=C/C[C@@H](O)[C@H](O)[C@@](N)(CO)C(=O)O | – | – | 2.93% [at 18.9 µM] | -1.02% [at 18.9 µM]
41 | NCCCNCCCN | inactive | inactive | – | –
42 | NNC(=O)c1cccnc1 | inactive | inactive | – | –

Row | SMILES | Potency [1] | Potency [2] | viability change, negative = cytotoxic [1] | activity change, negative = cytotoxicity [2]
43 | N#CCCCl | inactive | inactive | – | –
44 | ClCCN1CCOCC1 | inactive | inactive | – | –
45 | CC1N=C(N)OC1c1ccccc1 (configuration not stated) | inactive | inactive | – | –
46 | Cc1[nH]c(=O)n(C(C)(C)C)c(=O)c1Cl | inactive | inactive | – | –
47 | CN(C)CCC#N | inactive | inactive | – | –
48 | S=C=NCCc1ccccc1 | inactive | inactive | – | –
49 | COc1ccc2[nH]cc(CCN(C(C)C)C(C)C)c2c1 | inactive | inactive | – | –
50 | N#CC(Cl)Cl | inactive | inactive | – | –
51 | OC(c1ccc(Cl)cc1)(c1cncnc1)c1ccccc1Cl (configuration not stated) | inactive | inactive | – | –
52 | CC(CC(C(N)=O)(c1ccccc1)c1ccccc1)N(C)C (configuration not stated) | inactive | inactive | – | –
53 | O=Cc1cccc(Oc2ccccc2)c1 | inactive | inactive | – | –
54 | S=C=Nc1ccccc1 | inactive | inactive | – | –
55 | CCCCOC(=O)c1ccccc1N | inactive | inactive | – | –
56 | CC12CC1(C)C(=O)N(c1cc(Cl)cc(Cl)c1)C2=O (configuration not stated) | inactive | inactive | – | –
57 | CC(C)(CCl)C(=O)Cl | inactive | inactive | – | –
58 | Nc1ccccc1C(=O)OCC(O)CO (configuration not stated) | inactive | inactive | – | –
59 | CCCCC(CC)COC(=O)c1c(Br)c(Br)c(Br)c(Br)c1C(=O)OCC(CC)CCCC (configuration not stated) | inactive | inactive | – | –
60 | CCCCCCCCOC(=O)c1ccc(C(=O)OCCCCCCCC)c(C(=O)OCCCCCCCC)c1 | inactive | inactive | – | –
61 | ClC1C(Cl)C(Cl)C(Cl)C(Cl)C1Cl (configuration not stated) | inactive | inactive | – | –
